# Measured values taken from PubChem BioAssay (Tox21).
# Values without a mark were called inactive. Inconclusive results are not listed. Entries that show only a call come without a potency. Activity calls are given as the source filed them. Unless noted, the call rests on the fitted dose curve; in most records, active means well fitted curve in the direction sought with a large enough effect in the repeat runs; inconclusive means weak or mixed curves; inactive means no such curve, though single readings can be large; an effect the other way counts as inactive or inconclusive.
# Key:
# [1] = qHTS assay for small molecules that induce genotoxicity in human embryonic kidney cells expressing luciferase-tagged ATAD5 (AID 651632); details: HEK293T ATAD5-luciferase induction, 16 h; series mostly up to 83.3 µM; further: nearly all actives have a fitted effect of over 15% in size; further: potency means the concentration at half of the fitted maximal effect
# Procedure, shortened: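 Test compounds were delivered by pin tool onto HEK293T reporter cells (2,000/well) expressing ATAD5 fused to luciferase. After 16 hr at 37C, 5% CO2, Amplite was added for 30 min at room temperature and luminescence was measured.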
# [2] = qHTS assay for small molecule agonists of the p53 signaling pathway - cell viability (AID 651633; calls by dose curve; further: nearly all actives have a fitted effect of over 30% in size; further: potency means the concentration at half of the fitted maximal effect); details: p53RE-bla HCT-116 viability, ATP luminescence, 16 h; series mostly up to 83.3 µM
# Procedure, shortened: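 Viability counter-read: CellTiter-Glo luminescence (30 min, room temperature) in the same p53RE-bla plates. These plates had been exposed to compounds for 16 h at 37 C.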
# [3] = qHTS assay for small molecules that induce genotoxicity in human embryonic kidney cells expressing luciferase-tagged ATAD5 - cell viability (AID 651634; calls by dose curve; further: nearly all actives have a fitted effect of over 25% in size; further: potency means the concentration at half of the fitted maximal effect); details: HEK293T ATAD5-luc cells viability, CellTiter-Fluor, 15.5 h; series mostly up to 83.3 µM
# Procedure, shortened: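 Quantitative high-throughput format. HEK293T cells expressing ATAD5 fused to luciferase were plated at 2,000 cells/well and treated 15.5 hr with compound versus DMSO. Viability was determined by fluorescent live-cell protease substrate, 30 min at 37C.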
# [4] = qHTS assay for small molecule disruptors of the mitochondrial membrane potential - cell viability (AID 720634; calls by dose curve;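 further: human HepG2 liver cancer cells; nearly all actives have a fitted effect of over 20% in size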); details: HepG2 viability, ATP luminescence (CellTiter-Glo), 1 h; series mostly up to 83.2 µM
# Procedure, shortened: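 Same-well counter-screen: following the MMP dye addition, CellTiter-Glo was added to 1 hr compound-treated HepG2 cells and luminescence read after 30 min at room temperature.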
# [5] = qHTS assay to test for compound auto fluorescence at 590 nm (red) in HepG2 cells (AID 720674); details: HepG2 autofluorescence, red 540/590 nm, 1 h; series mostly up to 46 µM
# Procedure, shortened: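 Red autofluorescence (Ex/Em 540/590 nm, Rose Bengal sodium equivalents) was measured in HepG2 cells, 2,000 per well in MEM plus 10% FBS, plated overnight at 37 C. Readings were taken 1 hr after adding 23 nL compound or DMSO, at 37 C and 5% CO2.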
# [6] = qHTS assay to test for compound auto fluorescence at 460 nm (blue) in HEK293 cells (AID 720678); details: blue autofluorescence 405/460 nm; series mostly up to 46 µM
# Procedure, shortened: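 Triamterene serves as the blue fluorophore standard. Compound signal at 405/460 nm is read in HEK293 wells (2,000 cells, 10% dialyzed FBS) after overnight treatment at 37C.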
# [7] = qHTS assay to test for compound auto fluorescence at 590 nm (red) in HEK293 cells (AID 720679); details: red autofluorescence 540/590 nm; series mostly up to 46 µM
# Procedure, shortened: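 We plated HEK293 cells in 10% dialyzed FBS medium, let them adhere for 4-5 hr, then added 23 nL compound. Overnight at 37C and 5% CO2 preceded fluorescence measurement at 540/590nm.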
# [8] = qHTS assay to test for compound auto fluorescence at 535 nm (green) in HEK293 cells (AID 720680); details: green autofluorescence 485/535 nm; series mostly up to 46 µM
# [9] = qHTS assay to test for compound auto fluorescence at 535 nm (green) in HEK293 cell free culture (AID 720682); details: cell-free medium, green autofluorescence 485/535 nm; series mostly up to 46 µM
# Procedure, shortened: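 Cell-free medium (DMEM, 10% FBS) receives compound or DMSO by pintool. Plate read directly at Ex 485/Em 535 nm. Signal converted to fluorescein equivalency.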
# [10] = qHTS assay to test for compound auto fluorescence at 590 nm (red) in HEK293 cell free culture (AID 720683); details: cell-free medium autofluorescence, Ex540/Em590 red; series mostly up to 46 µM
# Procedure, shortened: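 Red-channel autofluorescence of compounds in culture medium (DMEM, 10% FBS), no cells, measured at 540/590 nm. Rose Bengal sodium is the reference fluorophore for equivalence.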
# [11] = qHTS assay to test for compound auto fluorescence at 590 nm (red) in HepG2 cell free culture (AID 720684); details: cell-free medium autofluorescence, red 540/590 nm; series mostly up to 46 µM
# Procedure, shortened: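 Cell-free; medium MEM + 10% FBS; compound or DMSO added by pintool; read Ex 540/Em 590 nm; Rose Bengal sodium as red reference fluorophore.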
# [12] = qHTS assay to test for compound auto fluorescence at 460 nm (blue) in HepG2 cell free culture (AID 720685); details: Cell-free culture medium, blue autofluorescence 405/460 nm; series mostly up to 46 µM
# Procedure, shortened: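 Cell-free plates of MEM plus 10% FBS received 23 nL compound or DMSO vehicle; blue-channel (405/460 nm) intensity scored against triamterene as reference fluorophore.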
# [13] = qHTS assay to test for compound auto fluorescence at 460 nm (blue) in HepG2 cells (AID 720687); details: autofluorescence 405/460 nm, 1 h; series mostly up to 46 µM
# Procedure, shortened: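 Blue-channel autofluorescence (Ex/Em 405/460 nm, triamterene-equivalent) was measured after 1 hr compound exposure at 37 C, 5% CO2. Cells were HepG2, plated overnight at 37 C in MEM plus 10% FBS.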
# [14] = qHTS assay to identify small molecule antagonists of the estrogen receptor alpha (ER-alpha) signaling pathway using the BG1 cell line - cell viability counter screen (AID 743081); details: BG1Luc4E2 viability, CellTiter-Fluor, 22 h; series mostly up to 70.3 µM;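 further: compound given together with 17beta-estradiol as the ER stimulus; nearly all actives have a fitted effect of over 45% in size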
# Aromatase (Homo sapiens) = Aromatase (Homo sapiens) (UniProt P11511); assay: qHTS assay to identify aromatase inhibitors (AID 743083); details: MCF-7 aro ERE, testosterone-driven ERE luciferase, 24 h; series mostly up to 70.3 µM; further: nearly all actives have a fitted effect of over 55% in size
# Chain of Aromatase (Homo sapiens) (P11511 whole entry, looked up): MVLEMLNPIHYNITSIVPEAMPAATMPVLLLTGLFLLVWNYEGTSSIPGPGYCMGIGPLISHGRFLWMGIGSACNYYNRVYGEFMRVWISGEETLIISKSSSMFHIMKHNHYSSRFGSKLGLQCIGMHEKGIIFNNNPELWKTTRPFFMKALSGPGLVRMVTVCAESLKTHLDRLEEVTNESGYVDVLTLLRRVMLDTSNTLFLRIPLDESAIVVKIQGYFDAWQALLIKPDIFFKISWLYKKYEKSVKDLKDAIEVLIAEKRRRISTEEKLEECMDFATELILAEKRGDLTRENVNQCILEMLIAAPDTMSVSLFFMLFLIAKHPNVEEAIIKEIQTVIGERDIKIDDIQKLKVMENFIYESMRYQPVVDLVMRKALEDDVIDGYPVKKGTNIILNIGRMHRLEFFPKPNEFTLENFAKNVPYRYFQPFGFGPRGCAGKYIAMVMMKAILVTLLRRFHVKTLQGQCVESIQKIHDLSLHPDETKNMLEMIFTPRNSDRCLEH
# [15] = qHTS assay to identify aromatase inhibitors - cell viability counter screen (AID 743084); details: MCF-7 aro ERE viability, CellTiter-Fluor, 24 h; series mostly up to 70.3 µM;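 further: cells stimulated with testosterone during compound exposure; nearly all actives have a fitted effect of over 55% in size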
# [16] = target: Aryl hydrocarbon receptor (Homo sapiens) (UniProt P35869); assay: qHTS assay to identify small molecule that activate the aryl hydrocarbon receptor (AhR) signaling pathway (AID 743085); details: HepG2 AhR-luc (HG2L7.5c1), luciferase, 24 h; series mostly up to 70.3 µM;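 further: HG2L7.5c1 human HepG2 liver cells with stably integrated DRE-driven firefly reporter; nearly all actives have a fitted effect of over 15% in size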
# Chain of Aryl hydrocarbon receptor (Homo sapiens) (P35869 whole entry, looked up): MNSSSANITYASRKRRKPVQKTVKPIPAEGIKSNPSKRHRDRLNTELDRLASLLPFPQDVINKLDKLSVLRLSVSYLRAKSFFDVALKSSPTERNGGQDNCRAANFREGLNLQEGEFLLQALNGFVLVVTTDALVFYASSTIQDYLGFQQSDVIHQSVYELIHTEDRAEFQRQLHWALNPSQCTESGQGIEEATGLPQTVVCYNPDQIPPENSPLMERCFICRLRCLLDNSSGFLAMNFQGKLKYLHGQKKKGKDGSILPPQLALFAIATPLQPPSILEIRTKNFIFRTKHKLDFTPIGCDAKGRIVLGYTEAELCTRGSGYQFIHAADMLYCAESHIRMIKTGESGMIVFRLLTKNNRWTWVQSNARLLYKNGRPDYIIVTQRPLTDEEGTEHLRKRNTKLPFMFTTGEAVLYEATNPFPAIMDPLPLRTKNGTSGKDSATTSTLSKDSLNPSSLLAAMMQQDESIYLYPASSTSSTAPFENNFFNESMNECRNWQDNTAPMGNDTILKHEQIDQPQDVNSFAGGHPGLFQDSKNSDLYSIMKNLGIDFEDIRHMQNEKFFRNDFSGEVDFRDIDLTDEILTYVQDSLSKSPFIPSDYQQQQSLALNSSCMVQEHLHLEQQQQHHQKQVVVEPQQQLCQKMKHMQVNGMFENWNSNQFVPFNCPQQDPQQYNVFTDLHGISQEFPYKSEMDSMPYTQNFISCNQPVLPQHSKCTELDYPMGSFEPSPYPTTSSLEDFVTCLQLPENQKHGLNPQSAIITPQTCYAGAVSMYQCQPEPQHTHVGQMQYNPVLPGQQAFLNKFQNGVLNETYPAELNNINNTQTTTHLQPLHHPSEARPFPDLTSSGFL
# Procedure, shortened: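 Luminescence read-out: ONE-Glo reagent, 30 min at room temperature, in HG2L7.5c1 HepG2 reporter cells treated 24 h at 37C. Viability was measured beforehand by CellTiter-Fluor fluorescence after 30 min at 37C.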
# [17] = target: Acetylcholinesterase (Homo sapiens) (UniProt P22303); assay: Acetylcholinesterase (AChE) small molecule antagonists: colormetric cell-based qHTS assay (AID 1347395; calls by dose curve; further: nearly all actives have a fitted effect of over 30% in size; further: potency means the concentration at half of the fitted maximal effect); details: SH-SY5Y cells AChE activity, colorimetric (Ellman); series mostly up to 115 µM
# Chain of Acetylcholinesterase (Homo sapiens) (P22303 whole entry, looked up): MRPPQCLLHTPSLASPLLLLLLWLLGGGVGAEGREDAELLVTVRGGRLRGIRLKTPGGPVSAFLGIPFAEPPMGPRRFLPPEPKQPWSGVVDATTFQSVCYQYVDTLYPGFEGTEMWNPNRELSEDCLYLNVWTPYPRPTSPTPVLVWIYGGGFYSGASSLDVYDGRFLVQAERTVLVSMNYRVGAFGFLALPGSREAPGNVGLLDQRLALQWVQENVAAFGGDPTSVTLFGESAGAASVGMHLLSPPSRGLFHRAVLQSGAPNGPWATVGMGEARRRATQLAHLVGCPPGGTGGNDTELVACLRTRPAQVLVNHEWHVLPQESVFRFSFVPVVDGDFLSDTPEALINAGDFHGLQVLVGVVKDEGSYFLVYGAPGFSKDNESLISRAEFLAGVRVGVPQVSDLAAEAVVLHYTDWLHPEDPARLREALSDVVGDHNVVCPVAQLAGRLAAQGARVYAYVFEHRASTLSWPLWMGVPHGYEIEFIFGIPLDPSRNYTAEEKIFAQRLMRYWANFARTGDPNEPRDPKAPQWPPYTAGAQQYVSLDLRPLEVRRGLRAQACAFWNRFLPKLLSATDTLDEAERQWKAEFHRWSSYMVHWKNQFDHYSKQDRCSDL
# Procedure, shortened: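 SH-SY5Y cells; cpd 30 min 37 C; + DTNB/acetylthiocholine, 90 min 37 C; colorimetric thiocholine read; qHTS.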
# [18] = target: Acetylcholinesterase (Homo sapiens) (UniProt P22303); assay: Acetylcholinesterase (AChE) small molecule antagonists: enzyme-based qHTS assay (AID 1347397; calls by dose curve; further: nearly all actives have a fitted effect of over 55% in size; further: potency means the concentration at half of the fitted maximal effect); details: Potency: AChE enzyme activity inhibition; outcome: AChE enzyme activity inhibition; series mostly up to 115 µM
# Procedure, shortened: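 Colorimetric DTNB readout of acetylthiocholine hydrolysis, 10 min at room temperature, after 30 min room-temperature exposure of 50 mU/mL recombinant human enzyme to compound; DMSO vehicle control.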
# [19] = target: Acetylcholinesterase (Homo sapiens) (UniProt P22303); assay: Acetylcholinesterase (AChE) small molecule antagonists: fluorescence cell-based qHTS assay (AID 1347398; calls by dose curve; further: nearly all actives have a fitted effect of over 50% in size; further: potency means the concentration at half of the fitted maximal effect); details: SH-SY5Y cells; Potency: AChE activity; outcome: AChE activity; series mostly up to 115 µM
# Procedure, shortened: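 Cellular AChE activity read as thiocholine from acetylthiocholine hydrolysis, detected by Thiolite Green fluorescence at 490/520 nm after 40 min at room temperature. Compounds were pre-incubated 30 min at 37 C on adherent SH-SY5Y cells.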
Structure (SMILES),Potency [1],Potency [2],Potency [3],Potency [4],outcome [5],Potency [6],outcome [7],Potency [8],Potency [9],outcome [10],outcome [11],Potency [12],Potency [13],Potency [14],Potency (Aromatase (Homo sapiens)),Potency [15],Potency [16],Potency [17],Potency [18],Potency [19]
COC(=O)[C@@H]1[C@H]2CC[C@@H](C[C@H]1OC(=O)c1ccccc1)N2C,inactive,inactive,inactive,inactive,inactive,inactive,inactive,inactive,inactive,inactive,inactive,inactive,inactive,inactive,inactive,inactive,inactive,,,
CN=C1CN(O)C(c2ccccc2)=c2cc(Cl)ccc2=N1,inactive,inactive,inactive,inactive,inactive,inactive,,inactive,inactive,inactive,inactive,inactive,inactive,inactive,inactive,inactive,inactive,,,
OC(c1ccccc1)(c1ccccc1)C1CN2CCC1CC2 (configuration not stated),inactive,inactive,inactive,inactive,inactive,inactive,inactive,inactive,inactive,inactive,inactive,inactive,inactive,inactive,inactive,inactive,,,,
CN1CCN(C2=Nc3cc(Cl)ccc3Nc3ccccc32)CC1,,,,,,,,,,,,,,,,,,inactive,inactive,
CCN(C(=O)c1cc(C)cc(OC[C@H](C)Nc2ccncc2)c1)C(C)C,,,,,,,,,,,,,,,,,,12.5 µM (active),22.2 µM (active),6.26 µM (active)
COc1ccc(CCN(C)CCCC(C#N)(c2ccc(OC)c(OC)c2)C(C)C)cc1OC (configuration not stated),,,,,,,,,,,,,,,,,,inactive,inactive,inactive
C[C@]12CC[C@H](O)C[C@H]1CC[C@@H]1[C@@H]2CC[C@]2(C)[C@@H](c3ccc(=O)oc3)C[C@H]3O[C@]132,inactive,750 nM (active),2.11 µM (active),inactive,inactive,inactive,inactive,inactive,inactive,inactive,inactive,inactive,inactive,inactive,inactive,inactive,,,,
CC(Cc1ccccc1)NC=O (configuration not stated),inactive,inactive,inactive,inactive,inactive,inactive,inactive,inactive,inactive,inactive,inactive,inactive,inactive,inactive,inactive,inactive,inactive,,,
C#CCN1CC(=O)N(COC(=O)C2C(C=C(C)C)C2(C)C)C1=O (configuration not stated),inactive,inactive,inactive,inactive,inactive,inactive,inactive,inactive,inactive,inactive,inactive,inactive,inactive,inactive,inactive,inactive,inactive,,,
CCN(CC)CCO[C@H]1CC[C@@]2(C)C(=CC[C@@H]3[C@@H]2CC[C@]2(C)C(=O)CC[C@@H]32)C1,inactive,inactive,inactive,inactive,inactive,inactive,,inactive,inactive,inactive,inactive,inactive,inactive,inactive,inactive,inactive,inactive,,,
CCC/C=C/C=C/C(=O)O[C@H]1/C(=C/C(=O)OC)C[C@H]2C[C@H]([C@@H](C)O)OC(=O)C[C@H](O)C[C@@H]3C[C@H](OC(C)=O)C(C)(C)[C@](O)(C[C@@H]4C/C(=C/C(=O)OC)C[C@H](/C=C/C(C)(C)[C@]1(O)O2)O4)O3,4.7 nM (active),inactive,inactive,inactive,inactive,inactive,inactive,inactive,inactive,inactive,inactive,inactive,inactive,inactive,inactive,inactive,inactive,,,
O=C(C[C@@H]1NCCC[C@H]1O)Cn1cnc2cc(Br)c(Cl)cc2c1=O,inactive,inactive,inactive,inactive,inactive,inactive,inactive,inactive,inactive,inactive,inactive,inactive,inactive,inactive,inactive,inactive,,,,
CCCC(C)C1(CC)C(=O)NC(=O)NC1=O (configuration not stated),inactive,,inactive,inactive,inactive,inactive,inactive,inactive,inactive,inactive,inactive,inactive,inactive,inactive,inactive,inactive,inactive,,,
CN1[C@@H]2CC[C@H]1CC(OC1c3ccccc3CCc3ccccc31)C2 (some centres not stated),inactive,inactive,inactive,inactive,inactive,inactive,inactive,inactive,inactive,inactive,inactive,inactive,inactive,inactive,inactive,inactive,inactive,,,
C[C@]12C[C@H]3S[C@H]3C[C@@H]1CC[C@@H]1[C@@H]2CC[C@]2(C)[C@@H](O)CC[C@@H]12,inactive,inactive,inactive,inactive,inactive,inactive,inactive,inactive,inactive,inactive,inactive,inactive,inactive,inactive,inactive,inactive,inactive,,,
CC(C)[C@@]1(NC(=O)[C@@H]2C[C@@H]3c4cccc5[nH]cc(c45)C[C@H]3N(C)C2)O[C@@]2(O)[C@@H]3CCCN3C(=O)[C@H](Cc3ccccc3)N2C1=O,inactive,inactive,,inactive,inactive,inactive,inactive,inactive,inactive,inactive,inactive,inactive,inactive,inactive,inactive,inactive,inactive,,,
